Reference: PubChem BioAssay AID1159580 (chemical genetic matrix, 2015)
Among all 5,500 compounds or so, about 2,000 (36%) were called active. About 18% were inconclusive and are not listed. No stated cut-off is given here; in the data, active means normalized growth mostly below about 0.91 (no sharp cut-off); inconclusive means no clear call, values can overlap the other calls; inactive means mostly above about 0.92. The list shows a part of the results.

Assay: chemical genetic growth profiling, strain panel (AID 1159580);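 further: tested at 20 µM; growth read once vehicle control cultures reached saturation at 30 °C; 1 = growth at the plate median or of vehicle wells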
Settings: S. cerevisiae deletion strains, growth OD

Measured: normalized growth

OC[C@H]1OC([S-])[C@H](O)[C@@H](O)[C@@H]1O.[Au+] (some centres undefined)
inactive: locus YAL021C, strain ccr4, stronger effect = lower value 1.03 | locus YAL026C, strain drs2, stronger effect = lower value 1.03 | locus YAL030W, strain snc1, stronger effect = lower value 1.03 | locus YBL061C, strain skt5, stronger effect = lower value 1.02 | locus YBR009C, strain hhf1, stronger effect = lower value 1.02 | locus YBR023C, strain chs3, stronger effect = lower value 1.01 | locus YBR171W, strain sec66, stronger effect = lower value 1.01 | locus YBR231C, strain swc5, stronger effect = lower value 1.02 | locus YBR279W, strain paf1, stronger effect = lower value 1.01 | locus YCL011C, strain gbp2, stronger effect = lower value 1 | locus YCL016C, strain dcc1, stronger effect = lower value 1 | locus YCL069W, strain vba3, stronger effect = lower value 1.01 | locus YCR088W, strain abp1, stronger effect = lower value 1.01 | locus YDL005C, strain med2, stronger effect = lower value 1.02 | locus YDL040C, strain nat1, stronger effect = lower value 1.01 | locus YDR001C, strain nth1, stronger effect = lower value 1 | locus YDR069C, strain doa4, stronger effect = lower value 1.01 | locus YDR137W, strain rgp1, stronger effect = lower value 1.03 | locus YDR159W, strain sac3, stronger effect = lower value 1.06 | locus YDR195W, strain ref2 1.03 | locus YDR297W, strain sur2, stronger effect = lower value 1 | locus YDR334W, strain swr1, stronger effect = lower value 1.01 | locus YDR335W, strain msn5, stronger effect = lower value 1.02 | locus YDR392W, strain spt3, stronger effect = lower value 1.03 | locus YEL003W, strain gim4, stronger effect = lower value 1.01 | locus YEL037C, strain rad23, stronger effect = lower value 1.01 | locus YEL061C, strain CIN8 (second series), stronger effect = lower value 1.01 | locus YER015W, strain faa2, stronger effect = lower value 1.01 | locus YER016W, strain bim1, stronger effect = lower value 1.02 | locus YER111C, strain swi4, stronger effect = lower value 1.01 | locus YER155C, strain BEM2 (second series), stronger effect = lower value 1.05 | locus YFR010W, strain ubp6, stronger effect = lower value 1.02 | locus YGL167C, strain pmr1, stronger effect = lower value 1 | locus YGL173C, strain kem1, stronger effect = lower value 1.02 | locus YGL227W, strain vid30, stronger effect = lower value 1.01 | locus YGL240W, strain doc1, stronger effect = lower value 1.03 | locus YGL253W, strain hxk2, stronger effect = lower value 1.01 | locus YHR013C, strain ard1, stronger effect = lower value 1.02 | locus YHR027C, strain rpn1, stronger effect = lower value 0.992 | locus YHR030C, strain SLT2, stronger effect = lower value 1.05 | locus YHR079C, strain IRE1, stronger effect = lower value 1.1 | locus YHR142W, strain chs7, stronger effect = lower value 0.995 | locus YJL092W, strain hpr5, stronger effect = lower value 1.01 | locus YJL095W, strain BCK1 (second series), stronger effect = lower value 1.01 | locus YJL095W, strain BCK1, stronger effect = lower value 1.08 | locus YJL115W, strain asf1, stronger effect = lower value 1.01 | locus YJL129C, strain trk1, stronger effect = lower value 1.01 | locus YJL154C, strain vps35, stronger effect = lower value 1.01 | locus YJL164C, strain tpk1, stronger effect = lower value 1.01 | locus YJL166W, strain qcr8, stronger effect = lower value 1.02 | locus YJL187C, strain SWE1, stronger effect = lower value 1.02 | locus YJR066W, strain TOR1, stronger effect = lower value 0.998 | locus YKL160W, strain elf1, stronger effect = lower value 1 | locus YKR026C, strain gcn3, stronger effect = lower value 1.01 | locus YKR091W, strain srl3, stronger effect = lower value 1.01 | locus YLL001W, strain dnm1, stronger effect = lower value 1.01 | locus YLL026W, stronger effect = lower value 1.01 | locus YLL041C, strain sdh2, stronger effect = lower value 0.999 | locus YLR027C, strain aat2, stronger effect = lower value 1.02 | locus YLR221C, strain rsa3, stronger effect = lower value 1.01 | locus YLR258W, strain gsy2, stronger effect = lower value 1.01 | locus YLR262C, strain YPT6 (second series), stronger effect = lower value 1 | locus YLR320W, strain mms22, stronger effect = lower value 1.02 | locus YLR342W, strain FKS1, stronger effect = lower value 1.01 | locus YLR357W, strain rsc2, stronger effect = lower value 1.01 | locus YLR370C, strain arc18, stronger effect = lower value 1.01 | locus YLR384C, strain iki3, stronger effect = lower value 0.987 | locus YML120C, strain ndi1, stronger effect = lower value 1.02 | locus YMR058W, strain fet3, stronger effect = lower value 1.01 | locus YMR125W, strain sto1, stronger effect = lower value 1.02 | locus YMR129W, stronger effect = lower value 1.01 | locus YMR205C, strain PFK2, stronger effect = lower value 1.03 | locus YMR231W, strain pep5, stronger effect = lower value 1.01 | locus YNL071W, strain lat1, stronger effect = lower value 1 | locus YNL183C, strain NPR1, stronger effect = lower value 1.02 | locus YNL209W, strain ssb2, stronger effect = lower value 1 | locus YNL248C, strain rpa49, stronger effect = lower value 1.01 | locus YNL322C, strain KRE1 (second series), stronger effect = lower value 1.01 | locus YNR049C, strain mso1, stronger effect = lower value 0.997 | locus YOR001W, strain rrp6, stronger effect = lower value 1.02 | locus YOR070C, strain gyp1, stronger effect = lower value 1 | locus YOR080W, strain dia2, stronger effect = lower value 1.01 | locus YOR083W, strain WHI5, stronger effect = lower value 0.996 | locus YOR106W, strain vam3, stronger effect = lower value 1.03 | locus YOR231W, strain MKK1, stronger effect = lower value 1.09 | locus YOR265W, strain rbl2, stronger effect = lower value 1.01 | locus YOR290C, strain snf2, stronger effect = lower value 1.01 | locus YPL051W, strain arl3, stronger effect = lower value 0.994 | locus YPL078C, strain atp4, stronger effect = lower value 1.03 | locus YPL106C, strain sse1, stronger effect = lower value 1.01 | locus YPL240C, strain hsp82, stronger effect = lower value 1.01 | locus YPL256C, strain CLN2, stronger effect = lower value 1.16
active: locus YLR113W, strain HOG1, stronger effect = lower value 1.17 [resistant] | locus YOR270C, strain vph1, stronger effect = lower value 1.27 [resistant]
